SMILES strings stand for the structures. Values without a mark were called inactive. Records with an inconclusive call do not appear. Activity calls are given as the source filed them. Unless noted, calls come from the whole dose curve; as a rule, active = well fitted curve in either direction with a large enough effect (not every such curve was filed as active); inconclusive = small, poorly fitted or top-dose-only effect, or another doubt; inactive = flat fitted curve, though single readings scatter. Where only a bound is given, the exact number is not on record here.

These results are taken from PubChem BioAssay (NCATS).

Assay [1] in a line: NFAT Signaling Pathway (AID 444).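 Note: carbachol stimulus at about its EC50 of 1 µM final; % is set by controls: 0 for no effect and ±100 for the full control effect.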 Conditions: Jurkat NFAT-bla M1, carbachol, beta-lactamase ratio, 5 h; at 17.2 µM (top of the series) unless noted. The procedure, abridged:
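Jurkat cells with NFAT-driven β-lactamase reporter and co-expressed M1 receptor, stimulated with carbachol (final 1 uM, ~EC50), compound titration, 5 h at 37 °C. CCF4 loaded 1 h at RT; 460/530 nm ratio gave %activity and AC50.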

In assay [2] the target is Glucocorticoid receptor (Homo sapiens) (UniProt P04150). The assay is described as follows: GR-GFP Redistribution (AID 450;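 active = compounds whose dose series gives a full or clear partial fitted curve of increased nuclear translocation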; note: potency is the fitted concentration of half-maximal effect).
Sequence of Glucocorticoid receptor (Homo sapiens) (P04150 whole entry, looked up): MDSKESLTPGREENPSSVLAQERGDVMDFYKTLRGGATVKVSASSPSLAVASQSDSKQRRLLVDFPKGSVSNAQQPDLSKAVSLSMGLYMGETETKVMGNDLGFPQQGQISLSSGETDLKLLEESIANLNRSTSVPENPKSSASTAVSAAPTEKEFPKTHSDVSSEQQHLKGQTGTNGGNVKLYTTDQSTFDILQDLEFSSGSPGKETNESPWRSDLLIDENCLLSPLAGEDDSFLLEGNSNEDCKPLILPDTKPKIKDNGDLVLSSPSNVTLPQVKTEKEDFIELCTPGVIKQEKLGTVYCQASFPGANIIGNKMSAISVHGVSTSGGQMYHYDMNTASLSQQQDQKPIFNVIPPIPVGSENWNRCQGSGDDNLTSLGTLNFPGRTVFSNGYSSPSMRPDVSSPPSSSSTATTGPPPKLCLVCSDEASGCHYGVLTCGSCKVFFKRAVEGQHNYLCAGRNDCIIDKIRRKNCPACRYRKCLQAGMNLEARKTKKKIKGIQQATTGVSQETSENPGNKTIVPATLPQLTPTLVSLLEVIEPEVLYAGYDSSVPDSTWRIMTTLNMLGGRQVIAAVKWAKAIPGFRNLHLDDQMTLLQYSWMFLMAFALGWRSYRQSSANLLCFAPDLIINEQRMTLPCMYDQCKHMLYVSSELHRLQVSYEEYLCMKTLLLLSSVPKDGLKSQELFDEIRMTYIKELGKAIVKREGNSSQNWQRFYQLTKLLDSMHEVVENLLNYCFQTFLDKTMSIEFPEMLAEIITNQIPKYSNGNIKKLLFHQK
Assay [3] can be described thus: Stat Signaling Pathway (AID 446).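 Note: ME-180 cervical cancer cells given 40 pM IL-6 alongside compound; SIE-controlled beta-lactamase reporter measured as 460/530 nm FRET emission ratio; % is set by controls: 0 for no effect and ±100 for the full control effect.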 The following applies: ME-180 SIE beta-lactamase reporter, IL-6 stimulated, 5 h; at 17.2 µM (top of the series) unless noted. A digest of the protocol:
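IL-6/STAT signaling read in ME-180 cells via an SIE beta-lactamase reporter. Stimulus was 40 pM IL-6 (its AC50) for 5 hrs, so both activation and inhibition register.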

A short description of assay [4]: qHTS Assay for Identification of Small Molecule Agonists for Hypoxia Response Element Signaling Pathway (AID 914; active = well fitted activation curve with a large enough effect in the signal ratio, with a control signal flat, not every such curve was filed as active; the % refers to the signal ratio; note: potency is the fitted concentration of half-maximal effect; for activation: % of control where 0% means no effect). Conditions: ME-180 (cervical carcinoma) HRE-bla reporter, beta-lactamase ratio, CoCl2, 17 h; activation: stronger effect = higher value. A digest of the protocol:
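qHTS titration; ME-180 HRE-bla cells; EC50 CoCl2 co-treatment, 17 h at 37 degrees Celsius; CCF4 dye, ex 405nm, em 460nm and 530nm; %Activity from ratio; AC50.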

As to `COc1ccc(-c2nnc3sc(-c4ccccc4OC)nn23)cc1`, in assay [1], the activity change, negative = inhibition was -23.6%. For the same compound, the Potency in assay [2] was more than 20.6 µM.

Consider `CC(=Nc1cccc(O)c1)c1sc2ccccc2c1O`, for which, in assay [1], the activity change, negative = inhibition is -27.3%. In assay [2], the Potency was more than 20.6 µM.

With `Cc1cc(C)c(-n2c(O)c(C=NCCN3CCOCC3)c(=O)[nH]c2=O)c(C)c1`, in assay [1], the activity change, negative = inhibition was 7.98%. Besides, in assay [3], the activity, negative = inhibition is 4.18%. The Potency in assay [2] was more than 20.6 µM. In addition, the activation in assay [4] is -6.53%.

Take `CCOC(=O)C1/C(=N\O)CC(C)(O)C(C(=O)OCC)C1c1ccc(OC)c(OC)c1` (stereo unspecified): the activity change, negative = inhibition in assay [1] is -0.404%. The activity, negative = inhibition in assay [3] is 0.164%. The Potency in assay [4] was 0.794 µM (active).

In the case of `CSc1nc(N)c(C#N)c(-c2ccccc2Cl)c1C#N`, in assay [1], the activity change, negative = inhibition is 19.4%. Also, in assay [2], the Potency is more than 20.6 µM.

In the case of `O=C(CCN1CCCC1Cc1ccccc1)c1ccc2c(c1)OCCO2` (stereo unspecified), the activity, negative = inhibition in assay [3] is 14.7%. The Potency in assay [2] is more than 20.6 µM.

With `COc1ccc(CCn2c(C)cc3c(c2=O)C(c2ccc4c(c2)OCO4)C(C#N)=C(N)O3)cc1OC` (stereo unspecified), the activity, negative = inhibition in assay [3] was -21.6%. In addition, in assay [2], the Potency is more than 20.6 µM.

Take `CN(CCCCCNC(=O)/C=N/O)Cc1ccccc1`: the activity, negative = inhibition in assay [3] was 9.45%. Besides, the Potency in assay [2] was more than 20.6 µM.

`CC(NC(=O)CSc1nc2c(cc1C#N)CN(C)CC2)c1ccccc1` (stereo unspecified): the activity, negative = inhibition in assay [3] was -4.3%. Besides, the Potency in assay [2] is more than 20.6 µM.

As for `N#Cc1nc(-c2ccc(Cl)cc2)oc1N1CCCCC1`, the activity, negative = inhibition in assay [3] is 2.4%. For the same compound, the Potency in assay [2] was more than 20.6 µM.

On to `COCc1[nH]nc2c1C(c1sccc1C)C(C#N)=C(N)O2` (stereo unspecified), for which the activity, negative = inhibition in assay [3] is -24.3%. The Potency in assay [2] is more than 20.6 µM.

For the compound `CCOC(=O)CC(=O)CSc1nc(N)c(C#N)c(-c2ccc(Cl)cc2)c1C#N`, in assay [3], the activity, negative = inhibition was -16.4%. Besides, the Potency in assay [2] is more than 20.6 µM.

With `CC1(C)Cc2c(sc3c2C2=NCCN2C=N3)CS1`, the activity, negative = inhibition in assay [3] was 5.3%. Also, the Potency in assay [2] was more than 20.6 µM.

As to `COc1ccccc1N1C(=O)C2ON(c3ccccc3)C(c3ccc(N(C)C)cc3)C2C1=O` (stereo unspecified), in assay [3], the activity, negative = inhibition is -10.2%. The Potency in assay [2] is more than 20.6 µM.

As to `N#Cc1ccc(-c2ccco2)nc1SCC(=O)c1ccc(Cl)cc1`, in assay [3], the activity, negative = inhibition was -9.2%. Also, in assay [2], the Potency is more than 20.6 µM.

With `Cc1nc(SCC(=O)c2ccccc2)c(C#N)c(-c2ccco2)c1C(=O)NCc1ccco1`, the activity, negative = inhibition in assay [3] was -21.3%. The Potency in assay [2] was more than 20.6 µM.

As to `N#Cc1ccc(-c2ccc(OCC(O)Cn3nnc4ccccc43)cc2)cc1` (stereo unspecified), the activity, negative = inhibition in assay [3] was -29.1%. Further, in assay [2], the Potency is more than 20.6 µM.

Take `CCCOC(=O)CSC1=C(C#N)C(c2ccccc2OCC)C(C#N)C(=O)N1` (stereo unspecified): the activity, negative = inhibition in assay [3] is -11.2%. Besides, the Potency in assay [2] was more than 20.6 µM.

In the case of `N#CC1=C(N)NC(SCc2ccc(F)cc2)=C(C#N)C12CCCCC2`, the activity, negative = inhibition in assay [3] is -24.1%. In addition, the Potency in assay [2] is more than 20.6 µM.

Consider `COc1cccc(-c2nc(NC(C)(C)C)c3ccccc3n2)c1O`, for which the activity, negative = inhibition in assay [3] is -74.9% (active). The Potency in assay [2] was more than 20.6 µM.

For the compound `CC1(C)Cc2c(c(N3CCOCC3)nc3sc4c(NCc5ccco5)nnnc4c23)CS1`, in assay [3], the activity, negative = inhibition is -26.9%. The Potency in assay [2] was more than 20.6 µM.

Regarding `COc1cc(C2C(C#N)=C(N)Oc3cc(N)ccc32)cc(OC)c1OC` (stereo unspecified), the activity, negative = inhibition in assay [3] was -20.2%. Further, the Potency in assay [2] is more than 20.6 µM.

In the case of `COc1ccc(Nc2cc(C)nc(-n3nc(C)cc3C)n2)cc1`, the activity, negative = inhibition in assay [3] is -13%. In assay [2], the Potency was more than 20.6 µM.

Regarding `CC(C)Cc1nc(N2CCN(C(=O)c3ccco3)CC2)c(C#N)c2c1CCC2`, the activity, negative = inhibition in assay [3] was -7.73%. In assay [2], the Potency is more than 20.6 µM.

Turning to `C=CCc1cccc(CNc2nc3ccccc3n2C(C)C)c1O`, in assay [3], the activity, negative = inhibition is -22.2%. Besides, the Potency in assay [2] is more than 20.6 µM.

As to `Cc1cc(NCCNC2=CC(=O)CCC2)nc2ccccc12`, in assay [3], the activity, negative = inhibition was 4.57%. Also, the Potency in assay [2] is more than 20.6 µM.

For `O=c1c2sc3nc(N4CCOCC4)c4c(c3c2ncn1Cc1ccco1)CCCC4`, the activity, negative = inhibition in assay [3] is -14.9%. The Potency in assay [2] was more than 20.6 µM.

Regarding `CN(C)c1nc(OCCNC(=O)Nc2ccccc2)nc(N(C)C)n1`, in assay [3], the activity, negative = inhibition was -7.19%. Moreover, the Potency in assay [2] was more than 20.6 µM.

On to `N#CCSc1nc2c(c(=O)n1Cc1ccco1)C1(CCCC1)Cc1ccccc1-2`, for which, in assay [3], the activity, negative = inhibition is -1.5%. Moreover, the Potency in assay [2] was more than 20.6 µM.

Take `COC(=O)c1[nH]c2cc(OC)ccc2c1NC(=O)CN1CCN(c2cccc(C)c2)C(C)C1` (stereo unspecified): in assay [3], the activity, negative = inhibition is -21.4%. For the same compound, in assay [2], the Potency was more than 20.6 µM.

`COc1ccc(C(=O)C(CN2CCCC2)c2ccccc2)cc1` (stereo unspecified): the activity, negative = inhibition in assay [3] was -8.3%. Moreover, the Potency in assay [2] is more than 20.6 µM.

Take `COc1ccc(C2C=C(c3ccc(C)cc3)Nc3ncnn32)cc1` (stereo unspecified): in assay [3], the activity, negative = inhibition was -14.5%. The Potency in assay [2] was more than 20.6 µM.

For the compound `Cc1ccccc1-n1c(=O)/c(=C\c2ccco2)s/c1=C(/C#N)C(=O)Nc1ccccc1`, the activity, negative = inhibition in assay [3] was -25.9%. In addition, the Potency in assay [2] was more than 20.6 µM.

For the compound `CCOC(=O)c1[nH]c2ccc(Br)cc2c1NC(=O)CCN1CCC(C(=O)OCC)CC1`, the activity, negative = inhibition in assay [3] is -11%. Also, the Potency in assay [2] was more than 20.6 µM.
